The list is not random: actives were taken first. Their share in the collection is about 3%.
KAT2A inh: qHTS Assay for Inhibitors of GCN5L2; 390,000 compounds, 0.21% hits; GCN5L2 HAT assay, ThioGlo1 CoA-SH fluorescence; Potency, µM (titrated, usually from 58.9 µM), without a hit: at the top dose activity change, negative = inhibition, hits mostly inhibitors; AID 504327, 2011; Histone acetyltransferase KAT2A (Homo sapiens), Q92830
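qHTS, 1536-well. 20nM enzyme, pH 7.5 HEPES/EDTA/Tween-20 buffer; 15 min compound preinc., RT. Start: 75uM H3(1-25), 70uM AcCoA, 50uM ThioGlo1. Read Ex340/Em540 at t=0 (autofluorescence flag) and t=20 min.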
PLK1 PBD inh: qHTS for Inhibitors of PLK1-PDB (polo-like kinase 1 - polo-box domain): Primary Screen; Serine/threonine-protein kinase PLK1 (Homo sapiens), P53350; Plk1 PBD binding of FITC phosphopeptide, fluorescence polarization; Potency, µM, for inactives: max response, negative = inhibition, most hits filed as inhibitors; 360,000 compounds, 2.8% hits; note: series mostly up to about 57 µM; nearly all actives have a fitted effect of over 65% in size
VDR inh: Inhibitors of the vitamin D receptor (VDR): qHTS; 400,000 compounds, 0.93% hits; Potency, µM, for the others: max response, negative = inhibition, usual class: inhibitors; AID 504847, 2011; VDR-SRC2-3 peptide fluorescence polarization, 2 h
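The screen uses fluorescence polarization to detect compounds that interfere with recruitment of the SRC2-3 coactivator peptide to VDR; plates are read after 2 h at room temperature.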
ALOX12 inh: Primary qHTS assay for inhibitors of human arachidonate 12S-lipoxygenase (ALOX12): Round 2. Polyunsaturated fatty acid lipoxygenase ALOX12 (Homo sapiens), P18054. purified 12hLO, xylenol orange hydroperoxide absorbance. Potency, µM (top dose mostly 108 µM), without a hit: top-dose activity change, negative = inhibition, actives largely listed as inhibitors. 580,000 compounds, 1.1% hits. AID 1671190, 2021
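Purified human 12hLO (150 nM final) in 25 mM Hepes, 0.01% Triton X-100, pH 7.0 was preincubated 15 min at room temperature with compound. Then 40 uM arachidonic acid was added, 30 min. Hydroperoxide was read by Fe-XO absorbance ratio 573/405 nm.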
An asterisk follows results filed as active; ? = inconclusive; . = no result shown; [ ] = another dose, or the depositor's remark. Calls come from the whole dose curve; as a rule, active = well fitted curve in the direction sought with a large enough effect; inconclusive = small, poorly fitted or top-dose-only effect, or another doubt; inactive = no such curve, though single readings can be large; an effect the other way counts as inactive or inconclusive. % is set by controls: 0 for no effect and ±100 for the full control effect; potency is the fitted concentration of half-maximal effect.

SMILES	KAT2A inh	PLK1 PBD inh	VDR inh	ALOX12 inh
Cc1c(C(=O)OC(C)C(=O)N2CCNC2=O)oc2ccc(Cl)cc12 (stereo not drawn)	.	.	.	-11%
CC(=O)Oc1c(-c2ccc(Br)o2)oc2ccccc2c1=O	-4%	-8%	-3%	35µM*
O=C(CSc1ccc(Cl)cc1)N1CCCC1	1%	24µM*	?	-22%
CSc1nc(C)nc2c1c(=O)n(C)c(=O)n2CC(C)C	.	.	.	4%
CC(=O)c1ccc(S(=O)(=O)NCCC(=O)NC2CCC(C)CC2)cc1 (stereo not drawn)	.	.	.	6%
COc1cc2c(cc1NC(=O)CSc1ccc(C)cc1)oc1ccccc12	-9%	-5%	27%	-4%
COc1ccc2c(c1)OC/C(=C/c1ccc(OC)c(OC)c1)C2=O	-8%	.	22µM*	.
COc1ccc(C(=C(Cl)Cl)c2ccc(OC)cc2)cc1	.	.	.	-7%
O=C(Nc1ncc2c(n1)-c1ccccc1CC2)c1cccc(Cl)c1	3.2µM*	-14%	-20%	-23%
C=C(C(=O)c1ccccc1)C(C)C(=C)C(=O)c1ccccc1	-5%	2%	79µM*	-2%
COc1ccc(S(=O)(=O)n2[nH]c(=O)c(CCO)c2C)c([N+](=O)[O-])c1	-13%	13µM*	-14%	-24%
Cc1cc(F)ccc1-c1cccc(COc2cnc3c(ccn3CC(=O)O)c2)c1	.	.	.	-19%[176 µM]
CCNC(=S)N/N=C(\C)c1ccc2ccccc2c1OC(F)F	-10%	-13%	6%	40µM*
COc1ccccc1N1CCN(C(=S)Nc2ccc(S(=O)(=O)N3CCOCC3)cc2)CC1	-1%	-11%	-1%	-3%
O=C(O)c1ccc(-n2cccc2/C=C2/SC(=O)N(CC(=O)N3CCCC3)C2=O)cc1	?	19µM*	8%	-12%
COc1ccc(/C=C/C(=O)c2ccc(O)c(CCCl)c2)cc1C	.	.	.	32µM*
Cc1cc(=O)n(Cc2ccccc2)c(O)c1C#N	-19%	-27%	-11%	18µM*
C=CCn1c(-c2ccccn2)n[nH]c1=S	.	-1%	.	10µM*
CCCOC(=O)c1c(-c2ccc(OC)cc2)oc2ccc(-c3ccc(OC)nc3)cc12	-5%	38µM*	-29%	-36%
CC(C)CC(OC(=O)CC1Sc2ccccc2NC1=O)C(=O)NC1CCCC1 (stereo not drawn)	-4%	-14%	-15%	2%
Cc1ccc(NC(=O)c2ccc3c(c2)CCN3S(C)(=O)=O)cc1C	4%	3µM*	?	0%
N#Cc1nc(-c2ccc([N+](=O)[O-])cc2)oc1N1CCN(CCO)CC1	.	.	.	-27%
COc1ccc(Cl)cc1NC(=O)CSc1nnc(CNC(=O)c2ccco2)o1	-10%	-6%	-6%	0%
CC(Oc1ccc(Cl)cc1)C(=O)OCc1nc(N)nc(N)n1 (stereo not drawn)	.	.	.	3%
COc1cc(Cl)cc2cc(C(=O)N3CCOCC3)c(=O)oc12	.	.	.	3%
SMILES	KAT2A inh	PLK1 PBD inh	VDR inh	ALOX12 inh
CC(Sc1nnc2c(Cl)cc(C(F)(F)F)cn12)C(=O)c1ccccc1 (stereo not drawn)	.	.	.	-4%
CC(=O)N1CCC2(CC1)NC(=O)N(c1ccccc1)N2	-3%	-3%	9%	?
O=C(CNCc1ccc(Cl)cc1)N1CCc2ccccc2C1	23%	-9%	7%	32µM*
CCOC(=O)C1CCN(C(=O)Cc2cccs2)CC1	-13%	30µM*	7%	30%
O=C(Nc1cccc(F)c1)c1nnc(CSCC(=O)N2CCOCC2)s1	.	.	.	-23%
N#CC1=C(N)OC2=C(C(=O)CC(c3ccccc3)C2)C1c1ccc(Br)cc1 (stereo not drawn)	.	.	.	11µM*
COC(=O)C1SCC2C(=O)N(Cc3ccc(Cl)cc3)CC(=O)N21 (stereo not drawn)	3%	-6%	-15%	-21%
CCN(CC)CCNC(=O)c1cn(CC)c2ccc(S(=O)(=O)N3CCc4ccccc4C3)cc2c1=O	1%	27µM*	-17%	29%
COc1ccc(/C=N/n2c(C3CCCCC3)n[nH]c2=S)c(OC)c1	-5%	-9%	-25%	40µM*
CCOC(=O)CSc1[nH]c(=O)cc(C)c1C#N	-3%	-9%	-17%	2%
Cc1ccc(N2OC3C(=O)NC(=O)C3C2c2ccco2)cc1 (stereo not drawn)	-1%	-4%	-9%	6%[57.4 µM]
CCc1[nH]c(=S)c(C#N)c2c1CCCC2	-9%	27µM*	?	?
O=C1CCCCN1CC(=O)N1CCCC(Nc2ccc(F)c(F)c2)C1 (stereo not drawn)	-1%	21µM*	?	0%
O=S(=O)(c1cccc2ccccc12)N1CCN(c2ccc(F)cc2)CC1	.	.	.	-11%
C(=N\N=C(c1ccccc1)c1ccccc1)/c1cn(-c2cccs2)nc1-c1ccccc1	.	.	.	-10%
O=C(O)c1ccc(CSc2nc3ccccc3c(=O)n2-c2ccccc2)cc1	-15%	-3%	-22%	11%
O=C(NC1CC1)[C@@H]1CN(Cc2ccc(Cl)cc2F)C[C@H]1CO	.	.	.	45µM*
COc1cc(/C=C2\C(=N)N3N=C(S(C)(=O)=O)SC3=NC2=O)cc(OC)c1OCCOc1cccc(C)c1	?	30µM*	?	0%
COc1cccc(C(=O)OCc2nc3ccccc3o2)c1	.	.	.	-7%
CCN(CC)C(=S)SCCOc1cccc(C)c1	.	.	.	2%
COc1ccc(S(=O)(=O)Cc2ccc(C(=O)O)o2)cc1	-3%	-1%	20%	-3%
CCCC(=O)Nc1ccc2nn(-c3ccc(OC)cc3)nc2c1	-25%	21µM*	?	-10%
Cc1ccc(CN(CCN(C)C)C(=O)c2ccc(C#N)cc2)o1	.	.	.	-28%
Cc1oc(-c2cccs2)nc1CC(=O)NC(C)C12CC3CC(CC(C3)C1)C2 (stereo not drawn)	.	.	.	-4%
CCc1c(C)sc(NC(=O)c2cc(-c3ccc(OC)c(OC)c3)on2)c1C#N	3%	-13%	-27%	-5%
SMILES	KAT2A inh	PLK1 PBD inh	VDR inh	ALOX12 inh
CCOc1cccc2cc(C(=O)Oc3ccc(OC)cc3)c(=O)oc12	-8%	-4%	8%	35µM*
COc1ccc(C(=O)N2CCC[C@@]3(CCN(c4ccccc4)C3)C2)cc1	2%	.	56µM*	-21%[57.4 µM]
Cc1ccc(C(=O)O)cc1NC(=S)NC(=O)c1ccc(COc2ccccc2)cc1	?	?	-3%	2.8µM*
CN(Cc1nccs1)C(=O)CC1C(=O)NCCN1Cc1ccc(-c2ccccc2)cc1 (stereo not drawn)	-6%	27µM*	-15%	-6%
C=Cc1c(C)c2cc3[nH]c(cc4nc(cc5nc(cc1[nH]2)C(C)=C5CCC(=O)O)C(CCC(=O)O)=C4C)c(C)c3C=C	-14%	13µM*	14µM*	18%
COc1cccc(/C=N/NC(=S)NCCc2ccccc2)c1OC	?	0%	15%	?
Cc1onc(-c2ccccc2)c1C(=O)NC(=S)Nc1sc2c(c1C#N)CCCC2	-13%	7.5µM*	?	?
O=C(Nc1ccccc1)N1CCc2nc(C3CC3)nc(-c3ccc(Cl)cc3)c2C1	.	.	.	17%
COc1cc(/C=C/C(=O)O)cc(S(=O)(=O)N2CCCc3ccccc32)c1OC	-3%	27µM*	?	6%
COc1ccc(OCC(=O)NNC(=S)NC(=O)c2ccc([N+](=O)[O-])cc2)cc1	?	24µM*	-18%	?
